Structures are written as SMILES. Hit rate of the full screen: of about 39,000 compounds, about 3,300 (8.5%) were called active. The list comes from a sample in which actives are over-represented; it also holds similar structures and randomly drawn compounds.

This assay deals with HepG2. In words: cytotoxicity call (relative viability < 0.9). Conditions: 10 µM.
Turning to `C[C@H]1CN([C@@H](C)CO)C(=O)c2cccc(NC(=O)Nc3ccc(C(F)(F)F)cc3)c2O[C@H]1CN(C)Cc1ccc2c(c1)OCO2`, the cytotoxicity call is “inactive”.
For `C[C@H](CO)N1C[C@H](C)[C@@H](CN(C)S(=O)(=O)c2ccccc2)Oc2ccc(NC(=O)Nc3cccc4ccccc34)cc2C1=O` the value was “inactive”.
In the case of `COc1cc(Nc2c(C#N)cnc3cc(OCCCN4CCN(C)CC4)c(OC)cc23)c(Cl)cc1Cl`, the cytotoxicity call was “active”.
For `Cc1cc(=O)oc2cc(O)ccc12` the value was “inactive”; for `C[C@@H]1CCCCO[C@@H](CN(C)S(=O)(=O)c2cccs2)[C@H](C)CN([C@@H](C)CO)C(=O)c2cc(NC(=O)c3ccccc3)ccc2O1`, “inactive”.
For `C=CCC[C@@H](Cc1ccc(F)cc1)C(=O)OC[C@H]1CCCN1C(=O)[C@@H](CC=C)CC(=O)N(CCO)Cc1ccccc1` the value was “inactive”; for `C[C@H](CO)N1C[C@H](C)[C@H](CN(C)C(=O)Nc2ccccc2)Oc2ccc(NS(C)(=O)=O)cc2CC1=O`, “inactive”.
`CC(=O)N[C@@H]1C[C@H](O)[C@@H](O)CCC(=O)N[C@H](c2ccccc2)COC1=O`: the cytotoxicity call is “inactive”.
To `O=C1O[C@H](c2ccccc2)[C@H](c2ccccc2)N2[C@H]1[C@@H](C(=O)N1CCCCCCC1)[C@]1(C(=O)Nc3ccc(C#CC4=CCCCC4)cc31)[C@H]2c1ccc(O)cc1` belongs “inactive”.
For the molecule `CC(=O)N[C@H]1[C@H](O[C@@H]2[C@@H](O)[C@H](C)O[C@@H](Oc3ccc4c(=O)c(-c5ccc(O)cc5)coc4c3)[C@@H]2O)O[C@H](CO)[C@@H](O[C@@H]2O[C@@H](C)[C@H](O)[C@@H](O)[C@H]2O)[C@@H]1O`, the cytotoxicity call is “inactive”.
To `C[C@@H]1CN([C@@H](C)CO)C(=O)Cc2cc(NS(=O)(=O)c3ccc(Cl)cc3)ccc2O[C@H]1CN(C)Cc1ccc(-c2ccccc2)cc1` belongs “active”.
To `S=C1NCN(C2CCCC2)CN1` belongs “inactive”; to `Cc1ccc(S(=O)(=O)N(C)C[C@H]2Oc3ccc(N(C)C)cc3CC(=O)N([C@H](C)CO)C[C@H]2C)cc1`, “inactive”.
For `COc1ccc(NC(=O)Nc2ccc3c(c2)C(=O)N([C@H](C)CO)C[C@H](C)[C@@H](CN(C)C(=O)CCC(F)(F)F)OCCCC[C@@H](C)O3)cc1` the value was “inactive”.
As for `COc1ccc(NC(=O)Nc2ccc3c(c2)C(=O)N([C@@H](C)CO)C[C@H](C)[C@@H](CN(C)Cc2ccc(C(F)(F)F)cc2)OCCCC[C@@H](C)O3)cc1`, the cytotoxicity call is “active”.
To `C[C@H](CO)N1C[C@H](C)[C@@H](CN(C)S(=O)(=O)c2ccc(Cl)cc2)OCCCC[C@H](C)Oc2ccc(NS(=O)(=O)c3cccs3)cc2C1=O` belongs “inactive”; to `CCN(CC)CCN(Cc1ccc(-c2ccc(C(F)(F)F)cc2)cc1)C(=O)Cn1c(SCc2ccc(F)cc2)nc(=O)c2c1CCC2`, “active”.
For `Cc1ccc(S(=O)(=O)N(C)C[C@@H]2Oc3ccc(NC(=O)CCCN(C)C)cc3C(=O)N([C@@H](C)CO)C[C@H]2C)cc1` the value was “inactive”.
For `CC(=O)OC1CCC2(C)C(CCC3C2CCC2(C)C3CC3OC4(CCC(C)CO4)C(C)C32)C1` (stereo not given) the value was “inactive”; for `C[C@H](CO)N1C[C@H](C)[C@@H](CN(C)C(=O)NC2CCCCC2)Oc2c(NC(=O)c3cnccn3)cccc2C1=O`, “inactive”.
In the case of `Cc1ccc(S(=O)(=O)N(C)C[C@H]2Oc3ccc(NS(C)(=O)=O)cc3CC(=O)N([C@H](C)CO)C[C@@H]2C)cc1`, the cytotoxicity call was “inactive”.
For `C[C@H]1CN([C@@H](C)CO)C(=O)Cc2cc(NC(=O)CCC(F)(F)F)ccc2O[C@@H]1CN(C)S(=O)(=O)c1ccccc1` the value was “inactive”; for `C[C@H]1CN([C@@H](C)CO)C(=O)c2cccc(NC(=O)Nc3cccc4ccccc34)c2O[C@@H]1CN(C)S(=O)(=O)c1ccc(Cl)cc1`, “inactive”; for `COc1ccc(NC(=O)Nc2ccc3c(c2)C(=O)N([C@@H](C)CO)C[C@@H](C)[C@@H](CN(C)Cc2ccc(-c4ccccc4)cc2)O3)cc1`, “active”.
To `C=CCOC(=O)[C@H]1[C@@H]2C(=O)O[C@@H](c3ccccc3)[C@@H](c3ccccc3)N2[C@@H](c2ccc(OCCOC(=O)[C@H]3C[C@H]4C(=O)N[C@@H](CC(C)C)C(=O)N4[C@H]3c3ccc(O)cc3)cc2)[C@]12C(=O)Nc1ccc(I)cc12` belongs “inactive”.
To `COc1cccc(NC(=O)N(C)C[C@H]2Oc3cc(C#Cc4ccncc4)ccc3S(=O)(=O)N([C@@H](C)CO)C[C@@H]2C)c1` belongs “active”.
`COc1ccc(C#Cc2cccc(-c3nc(C(=O)N[C@@H]4CCN(Cc5ccccc5)C4)cc4c3[C@@H](CCO)N(S(=O)C(C)(C)C)C4)c2)cc1OC` (stereo not given in full): the cytotoxicity call was “inactive”.
Take `C[C@@H]1CN([C@H](C)CO)C(=O)c2cccc(NC(=O)c3nc4ccccc4s3)c2O[C@@H]1CN(C)Cc1ccc(Oc2ccccc2)cc1`: the cytotoxicity call was “inactive”.
To `CC(=O)N(C)C[C@H]1Oc2ncc(C#C[C@H](C)O)cc2C(=O)N([C@@H](C)CO)C[C@H]1C` belongs “inactive”; to `CC(C)NC(=O)N(C)C[C@@H]1Oc2ccc(NC(=O)Cn3cnnn3)cc2C(=O)N([C@@H](C)CO)C[C@@H]1C`, “inactive”.
Consider `COc1cccc(S(=O)(=O)N(C)C[C@H]2Oc3ncc(C#CCN(C)C)cc3C(=O)N([C@H](C)CO)C[C@@H]2C)c1`, for which the cytotoxicity call was “inactive”.
To `C[C@@H]1CN([C@@H](C)CO)C(=O)c2cc(NC(=O)Nc3ccccc3)ccc2O[C@@H](C)CCCCO[C@H]1CN(C)C(=O)OC(C)(C)C` belongs “inactive”; to `Cc1ccc(S(=O)(=O)Nc2cccc3c2O[C@@H](CN(C)Cc2ccc(-c4ccccc4)cc2)[C@@H](C)CN([C@H](C)CO)C3=O)cc1`, “active”.
To `COc1ccc(S(=O)(=O)N(C)C[C@H]2Oc3ccc(NS(=O)(=O)c4ccc(C)cc4)cc3CC(=O)N([C@H](C)CO)C[C@@H]2C)cc1` belongs “inactive”; to `O=C(N[C@H](c1ccc(Cl)cc1)c1ccccn1)C1CCN(CCOc2ccc(Cl)cc2Cl)CC1`, “inactive”; to `COc1ccccc1CNC(=O)C[C@H]1C[C@@H]2c3cc(NC(=O)c4ccc5c(c4)OCO5)ccc3O[C@@H]2[C@H](CO)O1`, “inactive”.
To `CN1C(=O)c2cc(NC(=O)Cc3cccs3)ccc2OC[C@H]2O[C@@H](CC(=O)NCc3ccc(-c4ccccc4)cc3)CC[C@@H]21` belongs “inactive”; to `C[C@H](CO)N1C[C@H](C)[C@H](CN(C)S(=O)(=O)c2ccccc2)Oc2ccc(NC(=O)c3ccncc3)cc2C1=O`, “inactive”; to `C[C@@H]1CN([C@@H](C)CO)C(=O)c2cc(NC(=O)Cc3ccccc3)ccc2O[C@@H](C)CCCCO[C@H]1CN(C)C(=O)C1CCCCC1`, “inactive”.
As for `C[C@@H]1CN([C@H](C)CO)C(=O)c2cc(NC(=O)Nc3ccc(C(F)(F)F)cc3)ccc2O[C@@H](C)CCCCO[C@@H]1CN(C)C(=O)c1ccccc1`, the cytotoxicity call is “inactive”.
